From PubChem BioAssay
Where “and” joins values, the source holds several entries; their conditions need not be identical. Equal entries are not always repeated. Calls of active or inactive are those of the source. Unless noted, the rule behind the calls is not given here.

Columns and labels:
[1] = liver-stage malaria parasite growth inhibition, primary screen, cell-based, HepG2, luciferase luminescence, HepG2 viability (AID 624349; in the data active = parasite load remaining mostly below about 12%, no sharp cut-off; inactive = mostly above about 10%;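 note: 100% = mean of DMSO negative control wells on the same plate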); conditions: P. berghei liver stage in HepG2, luciferase luminescence, concentration not given here; parasite load remaining: stronger effect = lower value; viability: measured here: HepG2 viability without parasites
[2] = system: Hepatitis C virus NS3 helicase; experiment: HCV NS3 helicase inhibitors, primary screen, biochemical, fluorescence polarization, LOPAC1280 library (AID 687035; in the data active = inhibition above about 37%); conditions: Purified HCV NS3 helicase, Cy5-dT15 ssDNA binding fluorescence polarization; stronger effect = higher value; concentration not given here
[3] = Cy5 fluorescence quenching or enhancement artefacts, artefact control for HCV NS3 helicase inhibitor project, biochemical, LOPAC1280 (AID 687037); conditions: Cy5-DNA-NS3h complex fluorescence interference counterscreen
[4] = Cy5 fluorescence interference with SSB-bound oligo, artefact control for HCV NS3 helicase inhibitor project, biochemical, NIH Clinical Collection, E. coli SSB (AID 743268)
[5] = system: Hepatitis C virus NS3 helicase; experiment: HCV NS3 helicase inhibitors, primary screen, biochemical, fluorescence polarization, NIH Clinical Collection (AID 743270); conditions: NS3 helicase binding to Cy5-dT15 DNA, stronger effect = higher value, concentration not given here
[6] = target: Single-stranded DNA-binding protein (Escherichia coli (strain K12)) (UniProt P0AGE0); experiment: E. coli SSB displacement from DNA, counter-screen for HCV NS3 helicase inhibitor project, biochemical, fluorescence polarization, NIH Clinical Collection (AID 743271; in the data active = inhibition above about 28%); conditions: stronger effect = higher value, concentration not given here
[7] = fluorescence interference in NS3h assay format, artefact control for HCV NS3 helicase inhibitor project, biochemical, NIH Clinical Collection (AID 743272); conditions: fluorescence interference counterscreen, stronger effect = lower value;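 note: HCV NS3 helicase with a Cy5 labelled single stranded DNA probe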
[8] = system: Neuropilin-2 / VEGF-C interaction (human); experiment: inhibitors of NRP2–VEGF-C binding, biochemical, microplate binding format, z-score (AID 743281); conditions: microplate NRP2/VEGF-C binding assay; stronger effect = lower value
[9] = stimulators of nuclear beta-catenin in C2C12, primary screen, imaging, WNT3A-conditioned medium, mouse C2C12, NPC library (AID 1117326; in the data active = nuclear beta-catenin stimulation mostly above about 4.2%, no sharp cut-off; inactive = mostly below about 10%); conditions: stronger effect = higher value

Cc1cccc(C)c1NC(=O)C(C)N (configuration not stated)
79.8% and 73.3%: viability [1]
1.2%: nuclear beta-catenin stimulation ([9]; stimulation, at 2 µM)
inactive: parasite load remaining [1] 112% and 108% | inhibition [2] -5% | fluorescence ratio (interference) [3] 1 | fluorescence ratio [4] 1.05 | inhibition [5] -5.15% | inhibition [6] -3.95% | fluorescence ratio [7] 1 | z-score [8] -0.227 | nuclear beta-catenin stimulation ([9]; at 10 µM) 0.2%

O=C(O)CCCCCCCC(=O)O
inactive: parasite load remaining [1] 102% and 78.4% | inhibition [2] 0% | fluorescence ratio (interference) [3] 0.9 | nuclear beta-catenin stimulation ([9]; at 10 µM) 0.3%
69% and 83.5%: viability [1]
-0.5%: nuclear beta-catenin stimulation ([9]; stimulation, at 2 µM)

O=C1N(c2ccccc2)c2ccccc2C1(Cc1ccncc1)Cc1ccncc1
3.8%: nuclear beta-catenin stimulation ([9]; stimulation, at 2 µM)
65.3%: viability [1]
inactive: parasite load remaining [1] 77.9% | inhibition [2] -7% | fluorescence ratio (interference) [3] 0.9 | fluorescence ratio [4] 0.98 | inhibition [5] -11.6% | inhibition [6] -1.18% | fluorescence ratio [7] 0.93 | z-score [8] -0.0491 | nuclear beta-catenin stimulation ([9]; at 10 µM) 0.2%

Nc1nnc(-c2cccc(Cl)c2Cl)c(N)n1
inactive: parasite load remaining [1] 90.9% and 119% and 49.7% | inhibition [2] -5% | fluorescence ratio (interference) [3] 1 | fluorescence ratio [4] 1.03 | inhibition [5] 0.4% | inhibition [6] -1.64% | fluorescence ratio [7] 0.99 | z-score [8] -0.624 | nuclear beta-catenin stimulation ([9]; at 10 µM) 0.7%
105% and 77.7% and 112%: viability [1]
0.5%: nuclear beta-catenin stimulation ([9]; stimulation, at 2 µM)

C#CCN(C)Cc1ccccc1
48.5% and 89.5% and 94.1%: viability [1]
inactive: parasite load remaining [1] 33.9% and 101% and 59.8% | inhibition [2] -3% | fluorescence ratio (interference) [3] 1 | nuclear beta-catenin stimulation ([9]; at 10 µM) 2.1%
3.2%: nuclear beta-catenin stimulation ([9]; stimulation, at 2 µM)

NC1CCN(c2cccc(Cl)n2)CC1
active: fluorescence ratio [4] 2.95 | inhibition [6] 133%
1.1%: nuclear beta-catenin stimulation ([9]; stimulation, at 2 µM)
inactive: parasite load remaining [1] 103% | inhibition [2] -6% | fluorescence ratio (interference) [3] 1 | inhibition [5] -1.19% | fluorescence ratio [7] 0.9 | z-score [8] -0.326 | nuclear beta-catenin stimulation ([9]; at 10 µM) -1.8%
71.3%: viability [1]

O=C(NCCN1CCOCC1)c1ccc(Cl)cc1
inactive: parasite load remaining [1] 153% and 134% | inhibition [2] -6% | fluorescence ratio (interference) [3] 0.9 | fluorescence ratio [4] 1.03 | inhibition [5] 5.94% | inhibition [6] 8.37% | fluorescence ratio [7] 0.99 | z-score [8] -0.561 | nuclear beta-catenin stimulation ([9]; at 10 µM) 0.1%
108% and 80.7%: viability [1]
0.4%: nuclear beta-catenin stimulation ([9]; stimulation, at 2 µM)
